In the supplement of paper PMC6555819:

Legend:
Experiment in all cases: PBM binding z-score (relative to random genomic background probes); higher = stronger binding; sequences stand for … in GC…GCGATTGACAGCGTAGAATGAAGG
[1] = system: PPARg:RXRa DBDmut IVT, anti-RXR (DBD mutation: RXRa K156A/R161A, NR concentration 270 nM, RXRa partner concentration 90 nM)
Method in brief: (§1)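 Each nuclear receptor dimer, without ligand, was incubated for 1 h on custom Agilent 4×180K protein-binding microarrays. Binding was detected with antibodies against each partner (one per run), and scanned fluorescence was regression-normalized. The binding z-scores are referenced to random human genomic background probes.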

[2] = system: PPARg:RXRa IVT, anti-PPARg (NR concentration 270 nM, RXRa partner concentration 90 nM)
Method in brief: as §1

[3] = system: PPARg DBDmut:RXRa IVT, anti-PPARg (DBD mutation: PPARg1 K132A/R137A, NR concentration 270 nM, RXRa partner concentration 90 nM)
Method in brief: as §1

[4] = system: PPARg DBDmut IVT, anti-PPARg (DBD mutation: PPARg1 K132A/R137A, NR concentration 270 nM)
Method in brief: as §1

[5] = system: PPARg homodimer (NR concentration 180 nM)
Method in brief: as §1

[6] = system: PXR:RXRa (NR concentration 270 nM, RXRa partner concentration 90 nM)
Method in brief: as §1

[7] = system: PXR homodimer (NR concentration 270 nM)
Method in brief: as §1

[8] = system: RARa:RXR (NR concentration 270 nM, RXRa partner concentration 90 nM)
Method in brief: as §1

[9] = system: RARa homodimer (NR concentration 270 nM)
Method in brief: as §1

[10] = system: RARb:RXRa (NR concentration 270 nM, RXRa partner concentration 90 nM)
Method in brief: as §1

[11] = system: RARb homodimer (NR concentration 270 nM)
Method in brief: as §1

[12] = system: RARg:RXRa (NR concentration 270 nM, RXRa partner concentration 90 nM)
Method in brief: as §1

[13] = system: RARg homodimer (NR concentration 270 nM)
Method in brief: as §1

[14] = system: RXRa DBDmut IVT, anti-RXR (DBD mutation: RXRa K156A/R161A, NR concentration 90 nM)
Method in brief: as §1

[15] = system: RXRa homodimer (NR concentration 180 nM)
Method in brief: as §1

[16] = system: THRa:RXRa (NR concentration 90 nM, RXRa partner concentration 90 nM)
Method in brief: as §1

[17] = system: THRa homodimer (NR concentration 90 nM)
Method in brief: as §1

[18] = system: VDR:RXRa (NR concentration 270 nM, RXRa partner concentration 90 nM)
Method in brief: as §1

[19] = system: VDR homodimer (NR concentration 270 nM)
Method in brief: as §1

Sequence	PBM binding z-score [1]	PBM binding z-score [2]	PBM binding z-score [3]	PBM binding z-score [4]	PBM binding z-score [5]	PBM binding z-score [6]	PBM binding z-score [7]	PBM binding z-score [8]	PBM binding z-score [9]	PBM binding z-score [10]	PBM binding z-score [11]	PBM binding z-score [12]	PBM binding z-score [13]	PBM binding z-score [14]	PBM binding z-score [15]	PBM binding z-score [16]	PBM binding z-score [17]	PBM binding z-score [18]	PBM binding z-score [19]
ATCTCTAGCTAAAAGTTCAGTGAATCCCGAGGAT	-0.639	-0.151	0.697	1.23	0.702	1.3	1.49	0.379	0.986	2.17	2.38	1.43	1.84	0.736	0.493	0.457	-0.0184	0.955	1.64
CGAACTAGGTCAAGGACATTGAATCTCCGCACGC	8.24	7.84	1.49	0.731	1.29	1.56	0.252	2.12	0.87	3.98	3.12	3.91	4.46	1.62	2.91	3.16	2.43	1.73	1.13
ACTAGTTGGTCAGCTGAGGTCACGCACAATTCGG	1.52	3.03	0.779	-0.0173	2.43	5.57	1.08	4.84	0.816	4.04	4.79	4.85	4.8	1.32	4.79	5.26	5.78	5.09	3.51
CGAACTAGTTCATTGACAGGACAGTGAATAGTAA	0.941	0.504	0.647	0.333	0.0581	1.09	0.739	0.372	0.437	1.25	0.576	1.79	1.11	3	0.234	0.837	-0.237	1.26	2.01
AGATTGAGGTTATTAAGATCAGGGAATTGCGGTC	2.3	2.34	0.654	0.969	1.25	1.32	0.669	1.33	0.972	1.41	1.06	1.07	0.837	1.55	1.44	2.37	0.869	2.28	1.49
TAGCCTAGCTCATGCGGGCCAGTATAGTGTCGGC	-0.92	-0.527	-0.361	-0.899	-1.61	-1.02	-0.998	-1.04	-0.996	-1.16	-1.08	-0.81	-0.912	-1.45	-0.694	-1.65	-1.25	–	-0.887
ATCTCTAGGTAAAGATTGTTCAGTGAATGCAAAT	2.3	1.85	0.903	0.841	0.219	0.132	0.182	0.436	1.35	0.105	0.0182	-0.0248	0.361	0.286	-0.291	0.472	0.375	0.327	0.0196
ATATGTAGGTTAGCTGGGGTGATTCAGACTAGGC	6.78	5.76	1.88	1.63	1	1.55	0.409	1.31	1.29	1.07	1.08	0.84	0.761	0.484	0.872	4.14	1.26	1.01	0.601
